The structures appear in SMILES notation.

In general, residual activity refers to the signal under treatment as a percentage of the control signal. Low values mean little activity left, high ones much activity left.

The target in the assay is ALK tyrosine kinase receptor (Homo sapiens) (UniProt Q9UM73). Conditions: at 1 µM.
Sequence of ALK tyrosine kinase receptor (Homo sapiens) (Q9UM73 19-1620 limits assumed): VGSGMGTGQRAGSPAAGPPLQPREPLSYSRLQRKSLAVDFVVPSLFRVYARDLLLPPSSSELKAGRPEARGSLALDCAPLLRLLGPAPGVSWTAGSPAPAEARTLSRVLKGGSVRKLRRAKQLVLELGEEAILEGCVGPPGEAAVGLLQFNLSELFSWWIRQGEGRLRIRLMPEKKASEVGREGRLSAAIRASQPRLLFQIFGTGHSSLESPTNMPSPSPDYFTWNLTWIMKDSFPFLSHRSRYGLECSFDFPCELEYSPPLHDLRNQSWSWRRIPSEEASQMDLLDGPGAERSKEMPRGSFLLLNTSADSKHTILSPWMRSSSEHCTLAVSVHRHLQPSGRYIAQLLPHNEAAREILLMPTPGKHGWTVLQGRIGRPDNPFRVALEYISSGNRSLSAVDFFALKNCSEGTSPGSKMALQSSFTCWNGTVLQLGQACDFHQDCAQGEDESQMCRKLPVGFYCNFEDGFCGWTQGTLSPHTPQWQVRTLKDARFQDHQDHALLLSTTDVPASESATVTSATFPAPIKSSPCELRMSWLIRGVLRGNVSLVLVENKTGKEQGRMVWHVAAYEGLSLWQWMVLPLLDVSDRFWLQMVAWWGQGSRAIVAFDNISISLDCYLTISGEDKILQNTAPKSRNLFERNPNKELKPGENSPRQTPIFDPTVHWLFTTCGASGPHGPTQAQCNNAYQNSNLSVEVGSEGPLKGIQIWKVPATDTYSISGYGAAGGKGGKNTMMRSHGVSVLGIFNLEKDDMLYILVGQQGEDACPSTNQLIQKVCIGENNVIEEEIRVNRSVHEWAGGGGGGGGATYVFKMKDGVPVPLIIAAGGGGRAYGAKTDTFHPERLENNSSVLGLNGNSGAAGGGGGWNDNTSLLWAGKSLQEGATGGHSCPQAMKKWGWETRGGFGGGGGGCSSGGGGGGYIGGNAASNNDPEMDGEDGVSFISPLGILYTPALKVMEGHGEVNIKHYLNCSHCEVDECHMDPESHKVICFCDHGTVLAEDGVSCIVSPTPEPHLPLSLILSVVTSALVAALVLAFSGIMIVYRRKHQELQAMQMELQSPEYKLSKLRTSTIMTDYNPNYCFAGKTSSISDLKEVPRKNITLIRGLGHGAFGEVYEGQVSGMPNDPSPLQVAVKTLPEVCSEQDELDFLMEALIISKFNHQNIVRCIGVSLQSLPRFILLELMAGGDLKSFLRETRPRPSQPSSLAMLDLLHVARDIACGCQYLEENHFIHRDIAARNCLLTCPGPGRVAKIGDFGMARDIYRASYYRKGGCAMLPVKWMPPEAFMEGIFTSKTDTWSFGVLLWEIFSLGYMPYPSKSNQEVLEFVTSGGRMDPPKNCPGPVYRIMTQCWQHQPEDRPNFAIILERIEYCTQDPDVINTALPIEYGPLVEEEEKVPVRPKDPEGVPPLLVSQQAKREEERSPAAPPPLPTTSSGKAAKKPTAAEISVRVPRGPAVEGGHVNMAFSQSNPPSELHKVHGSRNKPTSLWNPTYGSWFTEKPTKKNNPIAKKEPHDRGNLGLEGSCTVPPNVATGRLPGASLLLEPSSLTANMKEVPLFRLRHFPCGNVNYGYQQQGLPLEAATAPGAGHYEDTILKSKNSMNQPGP
In turn, `COc1cc2ncnc(Nc3cccc(Cl)c3)c2cc1OC` registered a residual activity of 100%.

`O=C1NC(=O)C(c2cn(CCCO)c3ncccc23)=C1c1cnccn1` returned a residual activity of 84%.

For the compound `O=C(NC(NC(=S)Nc1ccc(F)c([N+](=O)[O-])c1)C(Cl)(Cl)Cl)C(c1ccccc1)c1ccccc1` (centres undefined), the residual activity came out at 81%.

For `CC(C)(C)n1nc(Cc2cccc3ccccc23)c2c(N)ncnc21`, the residual activity is 89%. In turn, `Nc1ncnc2c1c(-c1ccc(Oc3ccccc3)cc1)cn2C1CCCC1` displayed a residual activity of 76%. In the case of `O=C(c1ccccc1)c1ccc(N2CCOCC2)cc1O` it was 78%; in that of `CC(C)c1nn(-c2c(Cl)cccc2Cl)c2nc(Cc3ccc(OCCO)cc3)[nH]c(=O)c12`, 78%.

In the case of `Cn1sc(=O)n(Cc2ccccc2)c1=O`, the residual activity came to 64%. In turn, `COc1ccc2c(c1)c(C1=C(c3c[nH]c4ccccc34)C(=O)NC1=O)cn2CCCN(C)C` had a residual activity of 80%. In the case of `Nc1ncnc2c1cnn2-c1ccccc1` it was 79%. In the case of `O=C(O)/C=C/c1cc(Br)c(Br)c(Br)c1Br` it was 88%. Take `Cn1c2ccccc2c2c3c(c4c5ccccc5n(CCC#N)c4c21)CNC3=O`: the residual activity is 0%. For `O=C1NC(=O)c2c1c1c3ccccc3[nH]c1n1cncc21`, the residual activity was 77%. For `COc1cc2c(cc1OC)-c1n[nH]c(Nc3cccc(F)c3)c1C2` the value was 74%. In the case of `Nc1n[nH]c2nc3ccccc3nc12` it was 67%; in that of `O=c1cc(N2CCNCC2)oc2c(-c3ccccc3)cccc12`, 69%; in that of `CCCC(=O)Oc1ccc2[nH]c(C(=O)c3cc4ccccc4[nH]3)cc2c1`, 78%. For `O=C1Nc2ccccc2/C1=C\c1c(Cl)[nH]c2ccccc12` the value was 81%; for `N#Cc1c(NC(=O)c2cccc3ccccc23)sc2c1CCCC2`, 80%.

(Values after ChEMBL document CHEMBL2218924, “A broad activity screen in support of a chemogenomic map for kinase signalling research and drug discovery” (Biochem J, 2013).)
